A short description of test [1]: A CellTox Green Cytotoxicity Assay to monitor cytotoxicity in HEK293 cells - 32 hour (AID 1224881). Further: nearly all actives have a fitted effect of over 40% in size. In outline: (§1)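 HEK293 cells, 600/well, were preincubated 5 hours and then exposed to compounds at 37 C for up to 40 hours. A cell-impermeant cyanine dye staining dead-cell DNA was read by fluorescence at 0, 8, 16, 24, 32 and 40 h time points.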
Test [2] in a line: A CellTox Green Cytotoxicity Assay to monitor cytotoxicity in HEK293 cells - 8 hour (AID 1224884). Further: nearly all actives have a fitted effect of over 35% in size. In short, it runs like this:
as §1

The nature of test [3]: A CellTox Green Cytotoxicity Assay to monitor cytotoxicity in HEK293 cells - 16 hour (AID 1224888). Further: nearly all actives have a fitted effect of over 35% in size. In outline: as §1
Test [4] is described as follows: qHTS RealTime-Glo MT Cell Viability Assay in HepG2 cells - 0 hour (AID 1224889). Further: nearly all actives have a fitted effect of over 50% in size. In short, it runs like this:
(§2)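 HepG2 cells were seeded at 600 cells/well together with NanoLuc luciferase and a cell-permeant prosubstrate, preincubated 5 h at 37 C/5% CO2, then pin-dosed with compounds in DMSO. Nonlytic luminescence from viable cells was read at each time point.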
Background: In qHTS, concentration-response curves come from the screen itself.

Test [5] can be described thus: A CellTox Green Cytotoxicity Assay to monitor cytotoxicity in HepG2 cells - 8 hour (AID 1224890). Further: nearly all actives have a fitted effect of over 45% in size. In short, it runs like this: (§3)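 HepG2 cells, 600/well, preincubated 5 h with CellTox Green dye, then exposed to Tox21 compounds in DMSO at 37 C for up to 40 h. Dead-cell DNA fluorescence read at the indicated time point.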
Test [6] is described as follows: qHTS assay to identify small molecule antagonists of the estrogen receptor alpha (ER-alpha) signaling pathway using the BG1 cell line in the presence of 0.1 nM 17-beta-estradiol - cell viability counter screen (AID 1259241). Further: nearly all actives have a fitted effect of over 40% in size. In short, it runs like this: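 Cells were plated and left 24 hr, compounds in DMSO were pinned in, 17beta-estradiol was added to 0.1 nM final, and after 22 hr CellTiter-Fluor reagent was added for 30 min before fluorescence was read.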

Test [7] is described as follows: qHTS assay to identify small molecule antagonists of the androgen receptor (AR) signaling pathway using the MDA cell line in the presence of 0.5 nM R1881 - cell viability counter screen (AID 1259242). Further: nearly all actives have a fitted effect of over 45% in size. In short, it runs like this:
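MDA-kb2 cells (MMTV-luciferase, AR/GR responsive) were treated with compounds plus 0.5 nM R1881 (final) for 16 hr at 37C, 0% CO2. Viability was then read in the same wells as live-cell protease fluorescence (CellTiter-Fluor, 30 min).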

Test [8] can be described thus: qHTS assay to identify small molecule HDAC inhibitors (AID 1259364). Further: top concentration of the series differs between compounds; nearly all actives have a fitted effect of over 45% in size. In short, it runs like this:
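Wild-type HCT-116 cells, plated overnight at 37 C, exposed to compounds 2 hr at 37 C; luminogenic HDAC-Glo substrate then added 30 min at room temperature. Luminescence reports relative endogenous class I/II HDAC activity.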

The nature of test [9]: qHTS assay to identify small molecule HDAC inhibitors - cell viability counter screen (AID 1259365). Further: series mostly up to about 92 µM; nearly all actives have a fitted effect of over 50% in size. In outline: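 Counter screen in wild-type HCT-116 cells: compounds dissolved in DMSO are pin-transferred onto overnight-plated cells and left 2hr at 37C. ATP-based CellTiter-Glo luminescence then measures viable cells.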
The nature of test [10]: qHTS assay to identify small molecule agonists of the sonic hedgehog signaling (Shh) pathway - cell viability counter screen (AID 1259366). Further: nearly all actives have a fitted effect of over 50% in size. In short, it runs like this: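 Cells are plated at 2,000 per well and left 4hr at 37C, 5% CO2 before compound addition. After 23hr of treatment, CellTiter-Fluor reagent is added for 1hr at 37C and fluorescence is measured.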
Test [11] is described as follows: qHTS assay to identify small molecule agonists of the sonic hedgehog signaling (Shh) pathway (AID 1259368; calls by dose curve;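 further: NIH/3T3-derived 3T3Gli1-Luc cells carrying a stable Gli1-driven firefly luciferase reporter; series mostly up to about 92 µM; nearly all actives have a fitted effect of over 15% in size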). In short, it runs like this:
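NIH/3T3-derived 3T3Gli1-Luc cells with stably integrated Gli1-driven firefly luciferase, 2,000 cells/well, compounds added after 4 hr. Incubated 24 hr at 37C, 5% CO2; luminescence read after 30 min with luciferase reagent at room temperature.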

A short description of test [12]: A CellTox Green Cytotoxicity Assay to monitor cytotoxicity in HepG2 cells - 32 hour (AID 1224883). Further: nearly all actives have a fitted effect of over 50% in size. In short, it runs like this:
as §3

Test [13] can be described thus: qHTS RealTime-Glo MT Cell Viability Assay in HepG2 cells - 16 hour (AID 1224885). Further: nearly all actives have a fitted effect of over 50% in size. In outline:
as §2

The nature of test [14]: qHTS RealTime-Glo MT Cell Viability Assay in HEK293 cells - 8 hour (AID 1224887). In short, it runs like this: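 600 cells/well were plated with the nonlytic NanoLuc/prosubstrate reagent, pre-incubated 5 h, then given 23 nL of compound in DMSO. Incubation at 37 C for 40 h, with luminescence from viable-cell-reduced substrate read repeatedly from 0 h.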
The target in test [15] is Estrogen receptor (Homo sapiens) (UniProt P03372). The experiment in a line: qHTS assay to identify small molecule antagonists of the estrogen receptor alpha (ER-alpha) signaling pathway using the BG1 cell line in the presence of 0.1 nM 17-beta-estradiol (AID 1259244). Further: nearly all actives have a fitted effect of over 50% in size. Further: potency means the concentration at half of the fitted maximal effect. In outline:
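VM7Luc4E2 cells (endogenous full-length ER-alpha, 4×ERE-luciferase), kept 5 days in phenol red-free, charcoal-stripped FBS medium; 4,000 cells/well. Compounds added with 0.1 nM (final) 17beta-estradiol, 22 hr at 37C; luminescence read with ONE-Glo after 30 min.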

The nature of test [16]: qHTS assay to identify small molecule phospholipidosis (PLD) inducers (AID 1259344; active means well fitted curve in the direction sought with a large enough effect; an effect the other way counts as inactive or inconclusive; further: potency means the concentration at half of the fitted maximal effect). In short, it runs like this:
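HepG2 cells grown on collagen I take up LipidTOX Red while exposed to compound for 24 h; after fixation they are imaged at 20x and pit metrics are extracted.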

Test [17] can be described thus: qHTS RealTime-Glo MT Cell Viability Assay in HEK293 cells - 24 hour (AID 1224886). In outline: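 HEK293 cells were seeded at 600 cells/well together with NanoLuc luciferase and cell-permeant prosubstrate, preincubated 5 h at 37 C/5% CO2, then given compound in DMSO by pintool. Luminescence from viable-cell prosubstrate reduction was read repeatedly over 40 h.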
Test [18] is described as follows: qHTS assay to identify small molecule antagonists of the sonic hedgehog signaling (Shh) pathway - cell viability counter screen (AID 1259367). Further: nearly all actives have a fitted effect of over 55% in size. Further: potency means the concentration at half of the fitted maximal effect. In outline:
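After a 4 hr settling period, 3T3 Gli1-Luc cells were treated with DMSO-dissolved chemicals and conditioned medium, kept 24 hr at 37C in 5% CO2, and assayed for viability by CellTiter-Fluor fluorescence following 1 hr reagent incubation.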

Test [19] in a line: A CellTox Green Cytotoxicity Assay to monitor cytotoxicity in HepG2 cells - 0 hour (AID 1224882). Further: nearly all actives have a fitted effect of over 35% in size. In outline: as §3

Results filed as inconclusive are left out. Calls of active or inactive are those of the source. Unless noted, the call rests on the fitted dose curve; in most records, active means well fitted curve in the direction sought with a large enough effect in the repeat runs; inconclusive means weak or mixed curves; inactive means no such curve, though single readings can be large; an effect the other way counts as inactive or inconclusive.

Estrogen receptor (Homo sapiens), sequence (P03372 whole entry, looked up): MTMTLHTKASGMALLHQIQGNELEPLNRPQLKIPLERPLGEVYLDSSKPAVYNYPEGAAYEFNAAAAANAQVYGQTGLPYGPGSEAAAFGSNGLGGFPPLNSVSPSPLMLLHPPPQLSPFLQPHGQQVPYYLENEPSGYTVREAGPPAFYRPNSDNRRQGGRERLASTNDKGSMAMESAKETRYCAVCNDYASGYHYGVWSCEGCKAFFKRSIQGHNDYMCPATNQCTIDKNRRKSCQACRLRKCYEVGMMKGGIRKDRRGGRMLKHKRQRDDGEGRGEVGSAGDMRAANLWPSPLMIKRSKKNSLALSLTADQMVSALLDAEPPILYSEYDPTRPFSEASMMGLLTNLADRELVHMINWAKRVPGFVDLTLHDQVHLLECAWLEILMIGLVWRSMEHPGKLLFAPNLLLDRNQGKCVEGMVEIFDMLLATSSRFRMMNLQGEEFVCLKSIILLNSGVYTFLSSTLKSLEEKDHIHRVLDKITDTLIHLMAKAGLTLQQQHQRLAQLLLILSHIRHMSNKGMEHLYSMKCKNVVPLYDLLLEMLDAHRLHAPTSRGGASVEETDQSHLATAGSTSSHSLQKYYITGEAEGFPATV

Turning to `CC(C)(C)c1cc(CO)cc(C(C)(C)C)c1O`, the Potency entry in [1], in test [2], in test [3], in test [4], in [5] and in test [6] was “inactive” throughout. The Potency entry in test [7], in [8] and in test [10] was “inactive” each time. Moreover, the result in test [9] and in [11] was inactive.
For `CCCOc1ccc2nc(NC(=O)OC)[nH]c2c1`, the Potency entry in test [1], in [12], in [2], in [13], in test [14] and in test [3] was “inactive” each time. Also, the Potency entry in [4], in test [5], in [6], in test [7], in test [15] and in [16] was “inactive” throughout. For the same compound, the Potency entry in [10] is “inactive”. Also, the call in test [9] and in test [11] was inactive.
In the case of `c1ccc(-c2nc[nH]c2-c2ccccc2)cc1`, the Potency result in [1], in test [2], in test [17], in [14], in test [3] and in test [4] was “inactive” throughout. Further, the Potency result in test [6], in [7], in test [16], in test [8], in [10] and in test [18] was “inactive” each time. The outcome in test [11] was inactive.
On to `CN1CCN(C2=Nc3ccccc3Sc3ccc(Cl)cc32)CC1`, for which the Potency entry in test [19], in [12], in test [2], in test [13], in [17] and in [14] was “inactive” each time. Also, the Potency entry in [3], in test [4], in test [5], in test [6], in [7] and in test [10] was “inactive” throughout. Moreover, the Potency in test [16] is 11.2 µM (active). The compound was classed as inactive in test [9] and in test [11].
For `O=[N+]([O-])c1cc[n+]([O-])cc1`, the Potency result in test [1], in test [12], in test [2], in test [17], in test [14] and in test [3] was “inactive” each time. Moreover, the Potency result in test [4], in [5] and in test [7] was “inactive” throughout. The Potency in test [15] is 54.5 µM (active); in [18] it was 61.1 µM (active). In addition, the result in [9] and in test [11] was inactive.
For `CC(O)C1CCCCC1` (stereo not given), the Potency entry in [1], in test [12], in [13], in test [17], in test [4] and in [5] was “inactive” in each case. The Potency entry in [6], in test [7], in test [8] and in test [10] was “inactive” each time. In addition, the call in test [9] and in test [11] was inactive.
On to `O=C(Nc1ccccc1)OCC(CN1CCCCC1)OC(=O)Nc1ccccc1` (stereo not given), for which the Potency entry in [1], in test [2], in test [13], in test [3], in [4] and in test [6] was “inactive” throughout. Besides, the Potency result in test [7], in test [15], in test [16], in test [8] and in test [18] was “inactive” throughout. The outcome in test [11] was inactive.
With `Oc1ccc2c(c1)OCO2`, the Potency entry in test [19], in test [12], in test [2], in test [13], in test [17] and in test [3] was “inactive” throughout. Moreover, the Potency entry in test [4], in test [6], in test [7], in test [15], in [10] and in test [18] was “inactive” each time. Further, the compound was called inactive in test [9] and in [11].
Turning to `CCCCCCCCCC(=O)OCC`, the Potency entry in test [1], in test [2], in test [13], in test [17], in [14] and in test [3] was “inactive” throughout. For the same compound, the Potency entry in test [4], in test [6], in [7], in [15], in test [8] and in [10] was “inactive” each time. For the same compound, the Potency result in test [18] was “inactive”. In test [11], the call was inactive.
As to `O=[N+]([O-])c1cccc(Cl)c1Cl`, the Potency result in test [19], in test [12], in test [2], in test [13], in test [17] and in [3] was “inactive” throughout. The Potency entry in test [4], in [5], in test [6], in test [7], in [15] and in test [8] was “inactive” throughout. The Potency result in test [10] and in test [18] was “inactive” each time. The outcome in test [9] and in test [11] was inactive.

The record behind these values is PubChem BioAssay (Tox21).
